The supplement of paper PMC11732987, “Enantioselective OTUD7B fragment discovery through chemoproteomics screening and high-throughput optimisation” (Communications Chemistry, 2025)

Experiments:
Assay in all cases: log2 ratio of Biotin-Ahx-Ub-VS probe labelling (fragment/DMSO); higher = less target engagement (more negative = stronger competition), active = hit call of the paper (q ≤ 0.05, log2 ratio ≤ -1)
Conditions in all cases: compound concentration: 200 uM; treatment time: 3 h
OTUD6B = molecular target: T1, OTUD6B (UniProt Q8N6M0)
T1 sequence (whole entry): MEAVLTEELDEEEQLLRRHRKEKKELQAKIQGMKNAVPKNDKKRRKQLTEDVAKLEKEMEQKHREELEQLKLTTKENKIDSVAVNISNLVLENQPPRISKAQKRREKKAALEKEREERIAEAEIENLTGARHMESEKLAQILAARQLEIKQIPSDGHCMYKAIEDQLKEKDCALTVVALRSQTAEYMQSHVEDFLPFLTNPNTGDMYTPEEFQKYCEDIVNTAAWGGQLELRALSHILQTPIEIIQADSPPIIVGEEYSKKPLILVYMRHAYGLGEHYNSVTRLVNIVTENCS
How it was run: (§1)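 Values give the average log2 ratio of fragment to vehicle, assessed by unpaired t-test on global-median-normalised Spectronaut label-free quantities. Proteins needed ≥2 unique peptides. HEK293T lysate (495 µg per sample) was treated in triplicate with fragment at 200 µM or vehicle for 3 h and then with Biotin-Ahx-Ub-VS at 0.5 µM final for 1 h. Labelled DUBs were NeutrAvidin-enriched, digested and run by diaPASEF LC-MS/MS.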

OTUD7B = molecular target: T2, OTUD7B (UniProt Q6GQQ9)
T2 sequence (whole entry): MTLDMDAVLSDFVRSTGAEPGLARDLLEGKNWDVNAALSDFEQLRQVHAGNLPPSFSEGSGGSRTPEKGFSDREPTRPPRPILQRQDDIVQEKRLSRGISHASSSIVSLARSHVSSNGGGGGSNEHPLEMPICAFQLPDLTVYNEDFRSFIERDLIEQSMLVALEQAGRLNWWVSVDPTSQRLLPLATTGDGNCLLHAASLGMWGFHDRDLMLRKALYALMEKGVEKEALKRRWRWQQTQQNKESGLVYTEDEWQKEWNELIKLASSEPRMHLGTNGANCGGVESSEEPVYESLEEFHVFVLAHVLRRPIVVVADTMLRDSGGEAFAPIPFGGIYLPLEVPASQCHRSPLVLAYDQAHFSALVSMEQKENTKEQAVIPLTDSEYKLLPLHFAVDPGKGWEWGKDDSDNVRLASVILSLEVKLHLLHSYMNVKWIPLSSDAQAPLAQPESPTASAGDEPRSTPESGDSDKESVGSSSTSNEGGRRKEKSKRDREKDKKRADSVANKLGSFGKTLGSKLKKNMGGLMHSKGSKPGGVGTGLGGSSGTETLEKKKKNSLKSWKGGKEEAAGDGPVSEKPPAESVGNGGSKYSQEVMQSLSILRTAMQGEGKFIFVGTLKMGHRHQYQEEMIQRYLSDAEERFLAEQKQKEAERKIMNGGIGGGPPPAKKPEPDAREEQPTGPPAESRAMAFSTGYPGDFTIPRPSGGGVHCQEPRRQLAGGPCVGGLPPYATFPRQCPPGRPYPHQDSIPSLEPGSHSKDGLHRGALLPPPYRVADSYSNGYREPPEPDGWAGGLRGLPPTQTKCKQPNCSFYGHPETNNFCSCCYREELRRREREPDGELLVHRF
How it was run: as §1

PRPF8 = PRPF8 (UniProt Q6P2Q9)
How it was run: as §1

PSMD7 = molecular target: T3, PSMD7 (UniProt P51665)
T3 sequence (whole entry): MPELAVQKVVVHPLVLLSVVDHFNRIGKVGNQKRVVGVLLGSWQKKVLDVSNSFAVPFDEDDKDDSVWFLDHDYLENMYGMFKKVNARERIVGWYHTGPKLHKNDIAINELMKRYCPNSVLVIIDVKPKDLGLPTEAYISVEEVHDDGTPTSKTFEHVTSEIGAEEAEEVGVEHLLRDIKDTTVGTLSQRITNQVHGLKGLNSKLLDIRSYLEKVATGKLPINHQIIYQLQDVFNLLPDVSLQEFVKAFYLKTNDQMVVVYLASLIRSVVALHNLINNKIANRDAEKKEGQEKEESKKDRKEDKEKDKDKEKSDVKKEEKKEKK
How it was run: as §1

UCHL1 = UCHL1 (UniProt P09936)
UCHL1, sequence (P09936 whole entry, looked up): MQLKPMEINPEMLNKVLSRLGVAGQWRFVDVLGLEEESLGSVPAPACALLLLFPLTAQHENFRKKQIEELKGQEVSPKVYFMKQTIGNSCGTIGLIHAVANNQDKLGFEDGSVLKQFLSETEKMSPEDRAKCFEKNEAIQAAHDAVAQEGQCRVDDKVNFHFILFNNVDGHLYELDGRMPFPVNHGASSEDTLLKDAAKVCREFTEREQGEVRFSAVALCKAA
How it was run: as §1

UCHL3 = molecular target: T4, UCHL3 (UniProt P15374)
T4 sequence (whole entry): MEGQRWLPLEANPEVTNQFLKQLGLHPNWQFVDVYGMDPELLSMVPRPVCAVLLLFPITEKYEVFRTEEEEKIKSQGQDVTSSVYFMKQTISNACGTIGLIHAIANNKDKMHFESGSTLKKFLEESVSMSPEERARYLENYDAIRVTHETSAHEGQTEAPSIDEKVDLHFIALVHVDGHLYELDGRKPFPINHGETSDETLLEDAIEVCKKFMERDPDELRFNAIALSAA
How it was run: as §1

UCHL5 = molecular target: T5, UCHL5 (UniProt Q9Y5K5)
T5 sequence (whole entry): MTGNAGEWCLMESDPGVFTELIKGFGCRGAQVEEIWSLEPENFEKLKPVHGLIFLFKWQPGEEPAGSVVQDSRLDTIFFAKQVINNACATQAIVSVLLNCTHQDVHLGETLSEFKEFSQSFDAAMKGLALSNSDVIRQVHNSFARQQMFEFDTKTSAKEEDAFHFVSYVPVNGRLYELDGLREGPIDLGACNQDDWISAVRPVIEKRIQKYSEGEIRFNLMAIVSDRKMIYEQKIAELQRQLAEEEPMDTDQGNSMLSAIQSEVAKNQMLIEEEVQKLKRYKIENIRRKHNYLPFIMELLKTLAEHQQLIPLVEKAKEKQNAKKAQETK
How it was run: as §1

USP10 = USP10 (UniProt Q14694)
USP10, sequence (Q14694 whole entry): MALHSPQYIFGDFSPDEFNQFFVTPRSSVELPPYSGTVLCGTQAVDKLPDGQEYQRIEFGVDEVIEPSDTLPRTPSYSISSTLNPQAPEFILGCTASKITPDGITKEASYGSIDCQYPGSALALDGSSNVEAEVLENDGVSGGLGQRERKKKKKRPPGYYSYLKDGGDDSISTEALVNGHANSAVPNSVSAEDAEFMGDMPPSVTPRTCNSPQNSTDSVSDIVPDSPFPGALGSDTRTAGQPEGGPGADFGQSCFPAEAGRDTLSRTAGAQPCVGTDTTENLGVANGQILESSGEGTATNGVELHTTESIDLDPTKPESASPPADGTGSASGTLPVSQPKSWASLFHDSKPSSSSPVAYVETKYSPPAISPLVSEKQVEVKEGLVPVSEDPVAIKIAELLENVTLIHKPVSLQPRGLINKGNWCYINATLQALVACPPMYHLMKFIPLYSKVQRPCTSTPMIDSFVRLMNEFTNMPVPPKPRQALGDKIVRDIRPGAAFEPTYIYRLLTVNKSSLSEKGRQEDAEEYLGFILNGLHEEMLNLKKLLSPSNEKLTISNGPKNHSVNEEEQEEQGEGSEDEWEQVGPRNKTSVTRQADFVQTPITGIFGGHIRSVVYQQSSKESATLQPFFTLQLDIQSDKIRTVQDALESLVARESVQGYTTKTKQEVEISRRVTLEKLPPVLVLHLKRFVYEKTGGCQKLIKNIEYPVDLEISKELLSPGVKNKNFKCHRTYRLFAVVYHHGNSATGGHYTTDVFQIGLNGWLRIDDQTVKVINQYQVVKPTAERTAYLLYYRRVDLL
How it was run: as §1

USP15 = molecular target: T6, USP15 (UniProt Q9Y4E8)
T6 sequence (whole entry): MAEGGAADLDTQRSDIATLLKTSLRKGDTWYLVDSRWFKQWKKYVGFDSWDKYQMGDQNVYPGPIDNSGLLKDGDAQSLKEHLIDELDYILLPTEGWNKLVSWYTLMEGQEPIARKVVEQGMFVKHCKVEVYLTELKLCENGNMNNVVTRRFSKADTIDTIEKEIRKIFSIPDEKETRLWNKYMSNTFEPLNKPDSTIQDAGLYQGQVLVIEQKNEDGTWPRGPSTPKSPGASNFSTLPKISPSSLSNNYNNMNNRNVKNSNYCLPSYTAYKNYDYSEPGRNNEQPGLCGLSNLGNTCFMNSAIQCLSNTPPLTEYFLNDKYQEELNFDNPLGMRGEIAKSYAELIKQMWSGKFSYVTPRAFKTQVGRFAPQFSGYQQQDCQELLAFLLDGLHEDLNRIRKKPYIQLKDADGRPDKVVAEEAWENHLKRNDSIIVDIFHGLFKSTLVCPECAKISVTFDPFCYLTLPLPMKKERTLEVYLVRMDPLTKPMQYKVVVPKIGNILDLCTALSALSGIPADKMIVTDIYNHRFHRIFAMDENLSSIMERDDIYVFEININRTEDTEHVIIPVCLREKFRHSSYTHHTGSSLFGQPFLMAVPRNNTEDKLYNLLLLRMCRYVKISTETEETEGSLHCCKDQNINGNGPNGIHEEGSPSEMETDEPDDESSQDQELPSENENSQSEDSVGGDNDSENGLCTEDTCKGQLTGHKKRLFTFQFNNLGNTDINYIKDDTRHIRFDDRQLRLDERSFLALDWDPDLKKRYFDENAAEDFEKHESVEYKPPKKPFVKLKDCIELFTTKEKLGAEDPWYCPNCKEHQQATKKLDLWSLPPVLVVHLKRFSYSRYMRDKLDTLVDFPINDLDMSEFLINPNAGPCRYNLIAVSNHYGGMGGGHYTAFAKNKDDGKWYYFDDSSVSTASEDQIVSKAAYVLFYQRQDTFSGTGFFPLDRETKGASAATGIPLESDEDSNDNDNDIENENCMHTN
How it was run: as §1

USP16 = USP16 (UniProt Q9Y5T5)
USP16, sequence (Q9Y5T5 whole entry, looked up): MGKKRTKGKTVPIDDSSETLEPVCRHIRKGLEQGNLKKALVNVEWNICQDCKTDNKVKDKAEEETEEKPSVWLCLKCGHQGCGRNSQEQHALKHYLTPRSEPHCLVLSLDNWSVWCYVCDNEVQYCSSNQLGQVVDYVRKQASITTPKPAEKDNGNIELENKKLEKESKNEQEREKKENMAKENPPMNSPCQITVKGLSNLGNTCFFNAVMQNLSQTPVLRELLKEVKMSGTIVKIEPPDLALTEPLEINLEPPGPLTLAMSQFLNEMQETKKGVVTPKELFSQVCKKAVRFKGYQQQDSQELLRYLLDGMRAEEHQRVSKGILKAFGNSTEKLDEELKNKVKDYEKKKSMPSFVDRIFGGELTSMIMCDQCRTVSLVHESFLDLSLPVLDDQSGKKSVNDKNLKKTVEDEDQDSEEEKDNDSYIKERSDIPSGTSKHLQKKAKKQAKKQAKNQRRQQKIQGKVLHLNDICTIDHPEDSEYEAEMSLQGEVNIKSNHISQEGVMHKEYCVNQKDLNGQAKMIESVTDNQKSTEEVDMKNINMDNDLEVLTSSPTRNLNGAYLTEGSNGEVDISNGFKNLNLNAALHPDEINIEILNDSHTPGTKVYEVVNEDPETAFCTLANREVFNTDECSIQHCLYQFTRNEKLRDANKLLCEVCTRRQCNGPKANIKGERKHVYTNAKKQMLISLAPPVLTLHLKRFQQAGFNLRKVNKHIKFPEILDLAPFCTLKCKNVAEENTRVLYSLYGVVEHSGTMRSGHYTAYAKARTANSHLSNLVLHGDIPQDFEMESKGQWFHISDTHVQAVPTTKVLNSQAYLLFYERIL
How it was run: as §1

Measured: log2 ratio of Biotin-Ahx-Ub-VS probe labelling

Cl.Cn1nc2c(c1CNC(=O)CCl)CCCC2
inactive: OTUD6B -0.361 | PRPF8 -0.184 | PSMD7 -0.299 | UCHL3 0.314 | UCHL5 -0.368 | USP10 -0.24 | USP15 -0.224 | USP16 -0.4
active: OTUD7B -1.04 | UCHL1 -1.7
